Screening results as filed in PubChem.
Sm TGR inh: S. mansoni TGR enzyme inhibition; Q962Y6; purified TGR, DTNB reduction, TNB absorbance 405 nm; Potency, µM (doses to about 114 µM), actives largely listed as inhibitors; actives 3% (n = 360,000); note: nearly all actives have a fitted effect of over 60% in size
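Kinetic colorimetric format: TGR-catalysed, NADPH-driven DTNB reduction monitored via TNB absorbance. Enzyme dispensed at 20 nM; compound exposure 15 min at room temperature before reaction start.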
SARS PLP yeast: inhibitors of SARS-CoV papain-like protease in yeast; S. cerevisiae expressing SARS-CoV PLpro, growth rescue; AID 485353; actives 0.19% (n = 330,000); Potency, µM (highest dose often 32.9 µM), usual class: activators; calls by dose curve; note: nearly all actives have a fitted effect of over 55% in size
Pf growth 48h: P. falciparum growth inhibition at 48 hours (one generation); AID 504832; Potency, µM (titrated, usually from 28.7 µM), actives largely listed as inhibitors; P. falciparum luciferase growth in erythrocytes, 48 h; actives 5.9% (n = 310,000)
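Luciferase-expressing parasites in RBCs, 2% Hct / 0.1% parasitemia final; RPMI 1640 + 0.5% Albumax; 37 C, 5% CO2, one generation; luminescence read-out, lower signal = inhibition.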
HCMV antiviral: blocks human cytomegalovirus replication | HFF cells, HCMV-luciferase reporter, 72 h; hits give low values | activity change, negative = inhibition, % at 57.5 µM | actives 4.5% (n = 410,000); in the data active = activity change below about -60%; inconclusive = no clear call, values can overlap the other calls; inactive = above about -39%
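Human foreskin fibroblasts infected with luciferase-reporter HCMV at MOI 1 PFU/cell, compounds at two doses. Luciferase measured 72 h post infection; normalized to buffer-only basal and Salinomycin (10uM) controls.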
Pf growth 96h: P. falciparum growth inhibition at 96 hour, primary screen for plastid delayed-death inhibitors; P. falciparum luciferase reporter growth, 96 h; Potency, µM (highest dose often 28.7 µM), most hits filed as inhibitors; actives 6.9% (n = 320,000)
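Cell-based qHTS: luciferase-tagged P. falciparum in erythrocytes (2% hematocrit, 0.05% parasitemia final) incubated with compounds for 96 hours, 37 C, 5% CO2; luciferase detection reagent then added and luminescence measured.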
HCV inh: inhibitors of hepatitis C virus infection; Huh7.5.1 HCVcc-Cre infection, luciferase reporter, 44 h; Potency, µM (top dose mostly 41.8 µM), actives largely listed as inhibitors; actives 3.4% (n = 340,000)
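Cells (1,000/well) were plated 4 h before compound, then infected with HCVcc-Cre virus (~0.5 moi). After 44 h further culture, infection was read as luciferase luminescence following a 15 min substrate incubation at room temperature.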
Of the large screens only hits and unclear results are named; the others gave an inactive call. A selection: hits, their analogues and other compounds. The true share with any hit is near 15%. Unless noted, calls come from the whole dose curve; as a rule, active = well fitted curve in the direction sought with a large enough effect; inconclusive = small, poorly fitted or top-dose-only effect, or another doubt; inactive = no such curve, though single readings can be large; an effect the other way counts as inactive or inconclusive.

CC1Cc2cc(/C(O)=C3/C(=O)C(=O)N(Cc4ccco4)C3c3cccs3)ccc2O1 (stereo not given)	Sm TGR inh 35µM
CCOCCCN1C(=O)CN(C2CCCCCC2)C(=O)C1c1ccc(OC)cc1 (stereo not given)	Pf growth 48h inconclusive, Pf growth 96h 0.828µM
CC(O)CNCCOc1ccccc1OCc1ccccc1 (stereo not given)	none
CCn1c(C)cc(/C=C2\NC(=O)N(Cc3ccc(Cl)cc3)C2=O)c1C	Pf growth 48h inconclusive, Pf growth 96h inconclusive, HCV inh 13µM
CCCS(=O)(=O)c1cn2cccc(N)c2c1S(=O)(=O)CCC	Sm TGR inh 22µM, HCV inh inconclusive
COc1ccc2[nH]c(C(=O)O)c(CCNC(=O)/C=C/c3ccc(O)c(OC)c3)c2c1	none
O=C(NCc1ccccc1Cl)c1nnc(Cc2cccc(F)c2)o1	none (no result: SARS PLP yeast, Pf growth 48h, Pf growth 96h, HCV inh)
COC(=O)[C@@]12CCCCN1[C@H](c1ccc(-c3ccc(OC)cc3)cc1)[C@@H]1C(=O)N(C)C(=O)[C@@H]12	Pf growth 48h inconclusive
CN(Cc1ccccc1)C(=O)[C@@H]1CCCN1C(=O)[C@@H]1CCCN1C(=O)c1cccc(Cl)c1	none (no result: Sm TGR inh, SARS PLP yeast, Pf growth 48h, Pf growth 96h, HCV inh)
COc1ccccc1OCC(=O)NCCSCc1cccc(Cl)c1	Pf growth 96h 12µM
COc1ccc(NC(=O)N/C=C/c2ccco2)cc1	Sm TGR inh 14µM
Cc1ccc2nc(-c3ccco3)c(CC(C)(C)C)n2c1	none (no result: Sm TGR inh, SARS PLP yeast, Pf growth 48h, Pf growth 96h, HCV inh)
OC(CNC1Cc2ccccc2C1)COc1ccc(Cl)cc1 (stereo not given)	Pf growth 48h inconclusive
CC1CCCCN1Cc1c(O)ccc2c(=O)c(-c3nc4ccccc4s3)coc12 (stereo not given)	Pf growth 48h 2.1µM, Pf growth 96h 10µM, HCV inh inconclusive
O=C(c1ccc(Cl)c(S(=O)(=O)N2CCOCC2)c1)N1CCCCCC1	none
Cc1cc(C)c(C(=O)NC2CCCc3c2cnn3-c2cccc(C)c2C)o1 (stereo not given)	Pf growth 48h inconclusive, HCMV antiviral -74, HCV inh inconclusive
CCN(Cc1nc2ccccc2c(=O)[nH]1)C(=O)c1cc(C2CC2)nn1-c1ccccc1	Pf growth 48h inconclusive, Pf growth 96h 9.28µM, HCV inh inconclusive
CCOc1ccccc1NC(=O)C1CCN(S(=O)(=O)c2ccc(OC)c(OC)c2)CC1	HCMV antiviral inconclusive, Pf growth 96h 6.6µM
COc1ccccc1OCC(=O)NNc1c2ccccc2nc2ccccc12	Pf growth 48h 4.1µM, HCMV antiviral -92, HCV inh 0.56µM
O=C(NCCN1CCC(n2c(=O)[nH]c3ccccc32)CC1)c1ccc(F)cc1Cl	none (no result: Sm TGR inh, SARS PLP yeast, Pf growth 48h, Pf growth 96h, HCV inh)
CCCCc1ccc(S(=O)(=O)N[C@H]2CC[C@@]34CCCN3C(=O)CCC[C@H]4[C@H]2CCC)cc1	none (no result: Sm TGR inh, SARS PLP yeast, Pf growth 48h, Pf growth 96h, HCV inh)
CCN1CCN(Cc2ccc(NC(=O)c3ccc(C)c(NC(=O)c4ccc5n[nH]nc5c4)c3)cc2C(F)(F)F)CC1	none
CCN(C(=O)C1CCN(c2nc(-c3ccc(OC)cc3)no2)CC1)c1ccc(OC)cc1	Pf growth 48h 9.3µM, HCMV antiviral -73, HCV inh 8.9µM
O=C(CSc1ccccc1)NCc1ccco1	none
CN(C(=O)c1cccc(NC(=O)Cc2cccc(NC(=O)C3CCCN(C(=O)C4CCC4)C3)c2)c1)C1CCC1 (stereo not given)	none (no result: Sm TGR inh, SARS PLP yeast, Pf growth 48h, Pf growth 96h)
O=C(Cc1ccccc1)N/N=C/c1ccccn1	HCMV antiviral -84 (no result: Sm TGR inh, SARS PLP yeast, Pf growth 48h, Pf growth 96h)
O=C(NCc1ccc(F)cc1)[C@@H]1[C@@H](CO)[C@@H]2Cn3c(cccc3=O)[C@H]1N2CC1CCCC1	none (no result: Sm TGR inh, SARS PLP yeast, Pf growth 48h, Pf growth 96h, HCV inh)
Cc1ccc(C)c(C(=O)CCC(=O)OCn2nnc3ccccc3c2=O)c1	none
CCN(CC)CCOC(=O)c1ccc(N/C=C(/C#N)c2nc(-c3ccc(OC)cc3)cs2)cc1	Pf growth 48h inconclusive, HCMV antiviral -77.2, Pf growth 96h inconclusive, HCV inh inconclusive
CN(C)c1ccc(C=c2c3ccccc3n3c2c2ccccc2[n+]3C)cc1	HCMV antiviral -98, HCV inh 8.9µM (no result: Sm TGR inh, SARS PLP yeast, Pf growth 48h, Pf growth 96h)
OC1CCN(Cc2nc(Cc3ccccc3Cl)no2)CC1	none
CCOc1ccccc1CN1CCN(Cc2ccc3cc(F)ccc3n2)CC1CCO (stereo not given)	Sm TGR inh 35µM, Pf growth 96h inconclusive
Cc1[nH]c2c(ccc3cccnc32)c1C	none
COc1ccccc1NC(=O)c1coc(=O)c(Br)c1	none
Cc1cc(C)c(C#N)c(N2CCN(c3ccccc3F)CC2)n1	Pf growth 96h 12µM
FC(F)(F)c1ccc(N2CCN(c3cc(-c4ccccc4)nc4ncnn34)CC2)nc1	Pf growth 48h inconclusive, HCMV antiviral -98, HCV inh 8.9µM
Cc1ccc(NC(=O)C2CCCN(S(=O)(=O)c3cccs3)C2)c(C)c1 (stereo not given)	none (no result: SARS PLP yeast, Pf growth 48h, Pf growth 96h, HCV inh)
O=C(O)c1cccnc1Nc1cccc(C(F)(F)F)c1	none
Cc1ccc(-n2nc(C)c3c2OC(N)=C(C#N)C3c2ccco2)cc1 (stereo not given)	Sm TGR inh 40µM
COC(=O)c1nc(N)sc1-c1ccc(Cl)cc1	Pf growth 96h inconclusive
CCOC(=O)c1[nH]c(C)c(CCC(=O)N2CCN(c3cccc(C)c3C)CC2)c1C	none (no result: SARS PLP yeast, Pf growth 48h, Pf growth 96h, HCV inh)
CC1(c2cccc(Br)c2)NC(=O)N(CC(=O)Nc2ccc3c(c2)OCCO3)C1=O (stereo not given)	none (no result: Sm TGR inh, Pf growth 48h, Pf growth 96h)
CCCN1CCC(NC(=S)Nc2ccc([N+](=O)[O-])cc2)CC1	Pf growth 48h 3.7µM, Pf growth 96h inconclusive, HCV inh inconclusive
O=C(NC(=S)Nc1ccc(N2CCOCC2)c(Cl)c1)C(c1ccccc1)c1ccccc1	Pf growth 96h inconclusive
COc1ccc(-c2ccc(/C=C(\NC(=O)c3ccccc3)C(=O)N3CCOCC3)o2)cc1	Pf growth 48h 13µM, HCMV antiviral -63
CCOC(=O)N1CCN(C(=O)CSc2nnc(CNC(=O)c3c(F)cccc3Cl)o2)CC1	Pf growth 96h 12µM
N#C/C(=C\c1ccc(-c2ccc([N+](=O)[O-])cc2)o1)C(=O)Nc1nc(-c2cccs2)cs1	HCV inh 10µM
COc1ccccc1CN1CC(C(=O)NCc2cccnc2)CC1=O (stereo not given)	Pf growth 96h 2.1µM
O=C(CSc1ccccn1)N1CCNC1=O	none (no result: Sm TGR inh, Pf growth 48h, Pf growth 96h)
COC(=O)[C@]1(C#N)[C@H](C)C(=O)N(Cc2ccccc2)[C@@H]1/C=C/c1ccccc1	none (no result: Sm TGR inh, SARS PLP yeast, Pf growth 48h, Pf growth 96h, HCV inh)
CC1CN(C(=O)/C=C/c2ccccc2[N+](=O)[O-])CC(C)O1 (stereo not given)	HCMV antiviral inconclusive, Pf growth 96h inconclusive (no result: Sm TGR inh)
